The target of experiment [1] is DNA repair nuclease/redox regulator APEX1 (Homo sapiens) (UniProt P27695). Kind of experiment: qHTS Validation Assay for Inhibitors of the Human Apurinic/apyrimidinic Endonuclease 1 (APE1) (AID 1705; further: potency means the concentration at half of the fitted maximal effect;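 on activity change, negative = inhibition: TAMRA fluorescence gain over two minutes as APE1 cuts a quenched THF abasic duplex; on the % scale 0 is the no-effect control and ±100 the full control effect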). An outline of the steps:
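Endonuclease activity of human APE1 is followed as dequenching when the enzyme incises a tetrahydrofuran abasic site in a short duplex labelled 5'-TAMRA/3'-BHQ-2 (50 nM final), after 15 min enzyme–compound preincubation at room temperature.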
For orientation: qHTS replaces the single test concentration by a dilution series.

A short description of experiment [2]: Counterscreen for APE1 Inhibitors: Fluorescent Dye Displacement Validation Assay (AID 1707).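 Further: plate controls were ThO with dsDNA and no compound for no effect and ThO without dsDNA for full effect.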 An outline of the steps:
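Thiazole Orange (250 nM) bound to 50 nM TAMRA-labelled dsDNA with tetrahydrofuran abasic site; displacement by DNA-binding compounds lowers fluorescence. Buffer 50 mM Tris-HCl pH 7.5, 50 mM NaCl, 2 mM MgCl2, 0.01% Tween-20; endpoint read at 480/540 nm.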
In general terms: A counterscreen serves to expose hits that act by an unwanted route or on another target.

The target of experiment [3] is Endonuclease 4 (Escherichia coli (strain K12)) (UniProt P0A6C1). The experiment in a line: Counterscreen for APE1 Inhibitors: qHTS Validation Assay for Inhibitors of Endonuclease IV (AID 1708). Further: potency means the concentration at half of the fitted maximal effect. On activity change, negative = inhibition: on the % scale 0 is the no-effect control and ±100 the full control effect. An outline of the steps:
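E. coli EndoIV at 2 nM final, preincubated 15 min at room temperature with compound, then 50 nM TAMRA/BHQ-2 THF abasic-site duplex added. Buffer: 50 mM Tris-HCl pH 7.5, 50 mM NaCl, 2 mM MgCl2, 1 mM DTT, 0.01% Tween-20. Kinetic fluorescence increase, third minus first read.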

A short description of experiment [4]: qHTS for differential inhibitors of proliferation of Plasmodium falciparum line 7G8 (AID 1815).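 Further: parasite growth measured after three days of incubation.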 Further: potency means the concentration at half of the fitted maximal effect.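 On activity change, negative = inhibition: plate controls were vehicle wells for no effect and reference inhibitor wells for full effect.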
Experiment [5] in a line: qHTS for differential inhibitors of proliferation of Plasmodium falciparum line GB4 (AID 1816).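 Further: parasite growth measured after 72 h incubation.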 Further: potency means the concentration at half of the fitted maximal effect.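 On activity change, negative = inhibition: 0% = vehicle DMSO and -100% = reference inhibitor.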 To be noted: Potency: Plasmodium falciparum GB4 proliferation inhibition.
Experiment [6] is described as follows: qHTS for differential inhibitors of proliferation of Plasmodium falciparum line 3D7 (AID 1876). Further: potency means the concentration at half of the fitted maximal effect.
Experiment [7] can be described thus: qHTS for differential inhibitors of proliferation of Plasmodium falciparum line D10 (AID 1877).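 Further: parasites grown with compound for 72 h before DNA staining.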 Further: potency means the concentration at half of the fitted maximal effect.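 On activity change, negative = inhibition: plate controls were vehicle wells for no effect and reference inhibitor wells for full effect.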
The nature of experiment [8]: qHTS for differential inhibitors of proliferation of Plasmodium falciparum line Dd2 (AID 1882). Further: nearly all actives have a fitted effect of over 65% in size. Further: potency means the concentration at half of the fitted maximal effect.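 On activity change, negative = inhibition: plate controls were DMSO vehicle for no effect and 0.29 µM artemisinin for full effect.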 Conditions: Potency: Plasmodium falciparum Dd2 proliferation inhibition. An outline of the steps: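 Dd2-infected erythrocytes (0.3% parasitemia, 2.5% hematocrit final) incubated with compound 72 h at 37 C, 5% CO2; lysed with saponin/Triton buffer containing SYBR Green I, incubated overnight in the dark, then read by fluorescence (485/535 nm). Normalized to 0.29 uM artemisinin and DMSO.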

A short description of experiment [9]: qHTS for differential inhibitors of proliferation of Plasmodium falciparum line W2 (AID 1883).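 Further: potency means the concentration at half of the fitted maximal effect; parasites grown with compound for 72 h before lysis and staining.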 To be noted: Potency: Plasmodium falciparum W2 proliferation inhibition.
The nature of experiment [10]: qHTS for differential inhibitors of proliferation of Plasmodium falciparum line HB3 (AID 1886).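 Further: parasites grown with compound for 72 h before SYBR Green readout.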 Further: potency means the concentration at half of the fitted maximal effect.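 On activity change, negative = inhibition: plate controls were vehicle for no effect and reference inhibitor for full effect.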 Conditions: Potency: Plasmodium falciparum HB3 proliferation inhibition.
The target of experiment [11] is Ferritin light chain (Equus caballus) (UniProt P02791). Kind of experiment: qHTS Validation Assay for Identification of Novel General Anesthetics (AID 2323). Further: on the % scale 0 is the no-effect control and ±100 the full control effect. An outline of the steps: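 Apoferritin from horse spleen (10 uM) was mixed with 1-aminoanthracene at 50% saturation in PBS, then compounds were added. After 10 min at room temperature, fluorescence was read (ex 380 nm, em 535 nm) and normalized to free-probe and complex controls.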
Chain of Ferritin light chain (Equus caballus) (P02791 2-175 limits assumed): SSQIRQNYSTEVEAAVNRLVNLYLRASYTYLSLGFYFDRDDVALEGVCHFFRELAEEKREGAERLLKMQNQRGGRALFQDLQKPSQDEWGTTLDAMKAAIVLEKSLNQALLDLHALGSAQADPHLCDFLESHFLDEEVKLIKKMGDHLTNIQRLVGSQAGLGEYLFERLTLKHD

Experiment [12] concerns the target ATP-dependent DNA helicase Q1 (Homo sapiens) (UniProt P46063). The experiment in a line: qHTS Validation Assay for Inhibitors of RecQ-Like Dna Helicase 1 (RECQ1) (AID 2353). Further: potency means the concentration at half of the fitted maximal effect.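 On activity change, negative = inhibition: plate controls were DMSO vehicle for no effect and enzyme-free control for full effect.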 An outline of the steps: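 50 nM RECQ1T1 preincubated 15 min with compound in Tris pH 8.0 buffer with MgCl2, DTT, Tween-20 and 2.5 ug/ml poly(dI-dC); started with 200 nM TAMRA/BHQ-2 forked duplex and 2 mM ATP. Unwinding read as fluorescence (525/598 nm), two reads 2 h apart.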

Experiment [13] can be described thus: Cytometric Cell-Based qHTS for Inhibitors of the mTORC1 Signaling Pathway in MEF (Tsc2-/-, p53-/-) Cells (AID 2660). Further: potency means the concentration at half of the fitted maximal effect.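 On activity change, negative = inhibition: percent of cells above a phospho-rpS6 to PI ratio cutoff in each well; plate controls were DMSO for no effect and rapamycin for full effect.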 The essentials: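 Tsc2-/-, p53-/- MEFs (empty vector) exposed to compound 24 h at 37 C, fixed, stained with Alexa-488 anti-phospho-rpS6 Ser235/236 and propidium iodide. Acumen laser scanning; phospho-S6/PI ratio thresholded against 7.5 nM rapamycin, reported as % positive cells.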

The nature of experiment [14]: High Content Imaging Cell-Based qHTS for Inhibitors of the mTORC1 Signaling Pathway in MEF (Tsc2-/-, p53-/-) Cells (AID 2666). Further: potency means the concentration at half of the fitted maximal effect. An outline of the steps: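 Phospho-rpS6 (Ser235/236) immunofluorescence, normalized and scored as % positive cells using rapamycin and DMSO controls, was read in empty-vector Tsc2-/-, p53-/- MEFs after 24 h compound exposure at 37 C; propidium iodide counted cells.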

For experiment [15], the target named is RecQ-like DNA helicase BLM (Homo sapiens) (UniProt P54132). The experiment in a line: qHTS Validation Assay for Inhibitors of Bloom's syndrome helicase (BLM) (AID 2364).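 Further: plate controls were DMSO vehicle for no effect and enzyme-free control for full effect.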 An outline of the steps:
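50 nM BLM preincubated 15 min at room temperature with compound in pH 8.0 Tris buffer containing 2.5 ug/ml poly(dI-dC); started with 200 nM TAMRA/BHQ-2 forked duplex and 2 mM ATP (final). Unwinding read as TAMRA fluorescence increase, two reads 2 h apart.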

A short description of experiment [16]: qHTS Assay for Lipid Storage Modulators (AID 1519; calls by dose curve; on activity change, negative = inhibition: on the % scale 0 is the no-effect control and ±100 the full control effect). Conditions: Drosophila S3 cells, BODIPY lipid droplet/cell ratio, laser cytometry, cells loaded with oleic acid; for activity change, negative = inhibition: at 57.5 µM (top of the series). The essentials:
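Cells seeded at 5,000 per well were treated with compounds over a concentration series and loaded with oleic acid (400 uM, as added). Lipid droplet fluorescence (488 nm excitation, 500-530 nm channel) was read by laser-scanning cytometry and normalized to 20 uM Triacsin C.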

Experiment [17] can be described thus: qHTS Assay for Modulators of Human Peripheral Myelin Protein 22 (PMP22) Expression/Activity (AID 1967; active means well fitted curve in the direction sought with a large enough effect in the signal ratio; the % refers to the signal ratio;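 further: 0% = untreated cells and 100% end not stated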). An outline of the steps:
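Quantitative HTS in a mouse Schwann cell line expressing dual click beetle luciferases: Pmp22 promoter (green) and control EF-alpha promoter (red). After 24h treatment, corrected green/red signal ratio gave %Activity relative to untreated cells.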

Experiment [18] can be described thus: qHTS Assay for Identification of Small Molecule Inducers of Hypoxia Response (AID 2120; active means well fitted curve in the direction sought with a large enough effect in the signal ratio, with a control signal flat, not every such curve was filed as active; the % refers to the signal ratio; further: 0% is about no effect). An outline of the steps: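 HRE-bla ME-180 cells in Opti-MEM with 0.5% dialyzed FBS, pre-plated 4-5 h, then compound titration for 17 h at 37 degrees Celsius. CCF4 loaded 2.5 h at room temperature; 460/530 nm ratio gave %Activity and AC50 for induction.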
[19] abbreviates: measured here: cell count channel max response.
[20] abbreviates: measured here: lipid channel max response.

“And” between values parts separate entries of the source, which are not always exact repeats. Identical values can stand only once. Results filed as inconclusive are left out. The source made the active and inactive calls. Unless noted, the call rests on the fitted dose curve; in most records, active means well fitted curve in the direction sought with a large enough effect; inconclusive means small, poorly fitted or top-dose-only effect, or another doubt; inactive means no such curve, though single readings can be large; an effect the other way counts as inactive or inconclusive.

Chain of ATP-dependent DNA helicase Q1 (Homo sapiens) (P46063 whole entry, looked up): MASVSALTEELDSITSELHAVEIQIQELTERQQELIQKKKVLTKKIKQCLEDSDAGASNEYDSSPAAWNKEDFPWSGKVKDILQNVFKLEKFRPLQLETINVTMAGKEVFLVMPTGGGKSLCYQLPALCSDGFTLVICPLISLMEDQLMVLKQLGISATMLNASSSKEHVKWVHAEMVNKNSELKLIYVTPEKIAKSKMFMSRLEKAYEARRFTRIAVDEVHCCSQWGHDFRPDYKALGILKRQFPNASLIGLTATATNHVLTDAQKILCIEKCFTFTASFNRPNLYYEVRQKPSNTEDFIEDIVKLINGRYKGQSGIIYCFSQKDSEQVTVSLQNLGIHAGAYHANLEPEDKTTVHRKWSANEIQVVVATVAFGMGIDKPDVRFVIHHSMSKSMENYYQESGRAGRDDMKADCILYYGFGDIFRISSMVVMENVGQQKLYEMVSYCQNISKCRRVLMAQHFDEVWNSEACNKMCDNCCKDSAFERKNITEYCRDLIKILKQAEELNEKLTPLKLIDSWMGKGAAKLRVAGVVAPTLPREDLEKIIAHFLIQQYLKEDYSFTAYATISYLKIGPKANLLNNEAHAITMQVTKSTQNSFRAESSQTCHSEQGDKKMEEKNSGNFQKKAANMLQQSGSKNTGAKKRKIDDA
Chain of DNA repair nuclease/redox regulator APEX1 (Homo sapiens) (P27695 whole entry, looked up): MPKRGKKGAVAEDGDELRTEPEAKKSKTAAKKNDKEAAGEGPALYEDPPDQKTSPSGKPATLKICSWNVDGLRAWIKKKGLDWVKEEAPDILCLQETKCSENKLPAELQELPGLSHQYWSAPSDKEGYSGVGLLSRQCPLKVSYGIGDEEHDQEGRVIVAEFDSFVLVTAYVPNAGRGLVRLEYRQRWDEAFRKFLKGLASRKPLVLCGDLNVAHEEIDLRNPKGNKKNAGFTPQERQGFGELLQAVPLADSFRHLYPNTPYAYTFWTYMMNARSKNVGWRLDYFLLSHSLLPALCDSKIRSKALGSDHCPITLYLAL
Chain of RecQ-like DNA helicase BLM (Homo sapiens) (P54132 whole entry, looked up): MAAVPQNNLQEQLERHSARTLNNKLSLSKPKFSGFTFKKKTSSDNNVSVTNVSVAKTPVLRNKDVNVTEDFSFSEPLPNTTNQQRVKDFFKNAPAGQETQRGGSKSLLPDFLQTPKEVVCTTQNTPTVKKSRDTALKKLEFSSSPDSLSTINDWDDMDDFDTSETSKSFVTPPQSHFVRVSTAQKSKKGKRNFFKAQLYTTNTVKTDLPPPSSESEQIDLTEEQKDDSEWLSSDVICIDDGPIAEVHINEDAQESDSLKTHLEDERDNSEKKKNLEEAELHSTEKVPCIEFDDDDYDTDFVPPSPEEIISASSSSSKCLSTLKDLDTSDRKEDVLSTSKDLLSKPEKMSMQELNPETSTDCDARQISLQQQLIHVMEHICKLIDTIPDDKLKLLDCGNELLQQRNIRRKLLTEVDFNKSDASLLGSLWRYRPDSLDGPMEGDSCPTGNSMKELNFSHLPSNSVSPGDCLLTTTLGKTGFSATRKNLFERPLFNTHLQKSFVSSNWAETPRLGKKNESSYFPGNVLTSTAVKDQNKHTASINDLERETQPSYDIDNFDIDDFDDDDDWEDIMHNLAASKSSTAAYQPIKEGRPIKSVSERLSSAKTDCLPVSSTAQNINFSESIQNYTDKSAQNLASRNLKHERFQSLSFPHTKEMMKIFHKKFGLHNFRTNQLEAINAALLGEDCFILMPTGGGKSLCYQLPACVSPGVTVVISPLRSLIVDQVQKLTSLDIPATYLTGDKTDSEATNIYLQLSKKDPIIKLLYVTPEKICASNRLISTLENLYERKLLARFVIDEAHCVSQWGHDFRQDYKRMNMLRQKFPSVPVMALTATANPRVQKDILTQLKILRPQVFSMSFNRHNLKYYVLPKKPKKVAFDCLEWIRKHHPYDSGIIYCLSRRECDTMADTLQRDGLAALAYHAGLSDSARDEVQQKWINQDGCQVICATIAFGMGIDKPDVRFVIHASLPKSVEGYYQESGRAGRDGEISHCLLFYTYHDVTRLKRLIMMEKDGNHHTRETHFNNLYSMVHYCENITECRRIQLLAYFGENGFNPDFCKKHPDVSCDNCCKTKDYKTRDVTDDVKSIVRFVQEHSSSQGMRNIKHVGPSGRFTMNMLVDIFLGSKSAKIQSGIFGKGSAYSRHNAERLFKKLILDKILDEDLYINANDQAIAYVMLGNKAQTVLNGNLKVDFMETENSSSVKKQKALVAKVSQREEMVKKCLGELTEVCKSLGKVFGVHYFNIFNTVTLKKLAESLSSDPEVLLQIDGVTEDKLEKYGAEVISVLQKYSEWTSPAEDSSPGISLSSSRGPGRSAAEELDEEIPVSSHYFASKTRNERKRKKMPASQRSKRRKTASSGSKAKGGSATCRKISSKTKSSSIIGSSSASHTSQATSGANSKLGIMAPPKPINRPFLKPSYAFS

For `CC1(C(=O)O)C2CCC(O2)C1(C)C(=O)O` (configuration not stated), the Potency entry in experiment [1], in experiment [2], in [3] and in experiment [12] was “inactive” each time. Besides, the Potency was 3.55 µM (active) in [4]; 3.16 µM (active) in experiment [5]; 2.24 µM (active) in experiment [6]; 1.58 µM (active) in experiment [7]; 5.01 µM (active) in experiment [8]; 1.12 µM (active) in [9]. Further, the Potency is 2.24 µM (active) in experiment [10], 13.1 µM (active) in [13] and 18.5 µM (active) in [14]. In experiment [11], the result was inactive.
For the compound `CCOC(=O)c1ncn2c1[C@@H]1CCCN1C(=O)c1cc(OC)ccc1-2`, the Potency result in experiment [1], in [2], in experiment [3], in experiment [5], in experiment [6] and in experiment [7] was “inactive” each time. In addition, the Potency entry in experiment [8], in experiment [10], in experiment [12], in [15], in [13] and in experiment [14] was “inactive” in each case. In addition, the Potency in experiment [4] is 7.94 µM (active). Further, the outcome in [11] was inactive.
`Cc1c2ccncc2c(C)c2c1[nH]c1ccccc12`: the Potency in [1] is 3.16 µM (active); in experiment [3] it was 2.82 µM (active); in [4], 0.794 µM (active); in experiment [5], 0.398 µM (active); in experiment [6], 0.447 µM (active); in experiment [7], 2 µM (active). Besides, the Potency in experiment [8] is 1.12 µM (active); in experiment [9], 0.708 µM (active); in experiment [10] it was 1.41 µM (active); in [12] it was 10 µM (active). For the same compound, the Potency result in experiment [2] and in experiment [15] was “inactive” throughout. Also, the call in experiment [11] was inactive.
Take `CN1CCC(c2c[nH]c3ccc(O)cc23)CC1`: the activity change, negative = inhibition in experiment [16] is 2.83% (inactive) and 0.677% (inactive). In addition, the max response was 19.5% and 47.8% in experiment [16] (setting [19]); 24% and 52.3% in experiment [16] (setting [20]). For the same compound, the Potency entry in experiment [1], in experiment [2], in experiment [8], in [12], in [13] and in [14] was “inactive” each time. Besides, the Potency in experiment [6] is 10 µM (active); in experiment [9] it was 8.91 µM (active). In addition, the compound was classed as inactive in experiment [17] and in experiment [11].
For `CC(N)[C@H](O)c1ccc(O)c(O)c1` (some centres not stated), the activity change, negative = inhibition in [16] was 0.659% (inactive). Moreover, the max response in experiment [16] (setting [19]) was found to be 1.77%; in experiment [16] (setting [20]), 2.21%. Further, the Potency entry in experiment [2], in experiment [3], in [4], in [5], in [6] and in experiment [7] was “inactive” in each case. Besides, the Potency result in experiment [8], in [10], in experiment [12], in experiment [13] and in experiment [14] was “inactive” in each case. Also, the outcome in experiment [17] and in experiment [11] was inactive.
As to `OC1CCCCC1N1CCC(c2ccccc2)CC1` (configuration not stated), the activity change, negative = inhibition in experiment [16] is 6.18% (inactive). In addition, the max response was 4.61% in experiment [16] (setting [19]) and 12.5% in experiment [16] (setting [20]). For the same compound, the Potency entry in experiment [2], in [3], in experiment [6], in experiment [7], in [8] and in experiment [10] was “inactive” in each case. For the same compound, the Potency entry in [12], in experiment [13] and in [14] was “inactive” throughout. Besides, the Potency in experiment [9] is 10 µM (active). Further, the compound was classed as inactive in [17] and in [11].
Take `O=C1CCO1`: the activity change, negative = inhibition in experiment [16] is 5.6% (inactive). The max response in experiment [16] (setting [19]) was determined as 8.02%; in experiment [16] (setting [20]), 16.6%. The call in experiment [18] was inactive.
As to `Oc1ccc2c3c1O[C@H]1c4[nH]c5ccccc5c4C[C@@]4(O)C(C2)N(CC2CC2)CCC314` (some centres not stated), the Potency entry in [1], in [2], in experiment [3], in experiment [12], in [15] and in experiment [14] was “inactive” in each case. The Potency was 8.91 µM (active) in experiment [4]; 8.91 µM (active) in [5]; 10 µM (active) in experiment [6]; 12.6 µM (active) in [7]; 8.91 µM (active) in [8]; 6.31 µM (active) in [9]. Besides, the result in [11] was inactive.

Source of the values: PubChem BioAssay (NCATS).
